± gives the standard deviation of the averaged measurements.
Test system: NanoLuc luciferase (NLuc)
Assay: residual bioluminescent signal relative to negative control without GSH; higher = less interference (more residual luciferase signal)
Details: screening conditions buffer
Method: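 Selected metal salts at 3-4 concentrations tested on purified FLuc, NLuc or RLuc in screening buffer with 0, 0.2 or 2 mM glutathione added; 10 min enzyme pre-incubation at RT, luminescence 10 min after substrate. Signal normalised to negative control without GSH (% N_VALUE); triplicate wells.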

[1] = metal salt concentration 1 mM, glutathione 0 mM
[2] = metal salt concentration 1 mM, glutathione 0.2 mM
[3] = metal salt concentration 1 mM, glutathione 2 mM
[4] = metal salt concentration 0.001 mM, glutathione 0 mM
[5] = metal salt concentration 0.001 mM, glutathione 0.2 mM
[6] = metal salt concentration 0.001 mM, glutathione 2 mM

Molecule `O=[N+]([O-])[O-].O=[N+]([O-])[O-].[Cu+2]` [copper(II) nitrate] has a residual bioluminescent signal (metal salt concentration 0.0005 mM, glutathione 0 mM) of 104 ± 4.1%, a residual bioluminescent signal (metal salt concentration 0.0005 mM, glutathione 0.2 mM) of 106 ± 5.4% and a residual bioluminescent signal (metal salt concentration 0.0005 mM, glutathione 2 mM) of 89.3 ± 3.6%. It also gave a residual bioluminescent signal (metal salt concentration 0.017 mM, glutathione 0 mM) of 101 ± 7.7%, a residual bioluminescent signal (metal salt concentration 0.017 mM, glutathione 0.2 mM) of 104 ± 6.7% and a residual bioluminescent signal (metal salt concentration 0.017 mM, glutathione 2 mM) of 92.9 ± 4.8%. The residual bioluminescent signal (metal salt concentration 0.02 mM, glutathione 0 mM) was 86.4 ± 3.7%, the residual bioluminescent signal (metal salt concentration 0.02 mM, glutathione 0.2 mM) was 98 ± 2.7% and the residual bioluminescent signal (metal salt concentration 0.02 mM, glutathione 2 mM) was 84.1 ± 2.6%. The residual bioluminescent signal [1] was 0.661 ± 0.17%, the residual bioluminescent signal [2] was 1.03 ± 0.57% and the residual bioluminescent signal [3] was 68.9 ± 7.9%.
`O=[N+]([O-])[O-].[Ag+]` [silver nitrate] showed a residual bioluminescent signal [4] of 98.9 ± 6.8%, a residual bioluminescent signal [5] of 102 ± 1.4% and a residual bioluminescent signal [6] of 90.9 ± 4.7%. For the same molecule, the residual bioluminescent signal (metal salt concentration 0.0114 mM, glutathione 0 mM) was 15.6 ± 8%, the residual bioluminescent signal (metal salt concentration 0.0114 mM, glutathione 0.2 mM) was 106 ± 1.6% and the residual bioluminescent signal (metal salt concentration 0.0114 mM, glutathione 2 mM) was 85.33 ± 0.82%. It also gave a residual bioluminescent signal (metal salt concentration 0.05 mM, glutathione 0 mM) of 2.78 ± 0.95%, a residual bioluminescent signal (metal salt concentration 0.05 mM, glutathione 0.2 mM) of 107 ± 4.8% and a residual bioluminescent signal (metal salt concentration 0.05 mM, glutathione 2 mM) of 85.7 ± 1%. It also gave a residual bioluminescent signal [1] of 3.17 ± 0.68%, a residual bioluminescent signal [2] of 15.2 ± 5.5% and a residual bioluminescent signal [3] of 82.48 ± 0.71%.
`O=[N+]([O-])[O-].O=[N+]([O-])[O-].[Zn+2]` [zinc nitrate] was tested, and the residual bioluminescent signal [4] was 98.9 ± 6.3%, the residual bioluminescent signal [5] was 103 ± 6.2% and the residual bioluminescent signal [6] was 89.6 ± 2.3%. The residual bioluminescent signal (metal salt concentration 0.174 mM, glutathione 0 mM) was 50.9 ± 6%, the residual bioluminescent signal (metal salt concentration 0.174 mM, glutathione 0.2 mM) was 72.7 ± 2.8% and the residual bioluminescent signal (metal salt concentration 0.174 mM, glutathione 2 mM) was 77.5 ± 7.3%. The residual bioluminescent signal [1] was 34.2 ± 8.5%, the residual bioluminescent signal [2] was 42.1 ± 1.7% and the residual bioluminescent signal [3] was 63.9 ± 1.7%. The residual bioluminescent signal (metal salt concentration 5 mM, glutathione 0 mM) was 5.95 ± 1.4%, the residual bioluminescent signal (metal salt concentration 5 mM, glutathione 0.2 mM) was 7.9 ± 2.7% and the residual bioluminescent signal (metal salt concentration 5 mM, glutathione 2 mM) was 12.4 ± 2.1%.
